Shown are actives, neighbours in structure and some others; about 2.4% of the full set was active somewhere.
PREPL inhibitor – inhibitors of human prolyl oligopeptidase-like enzyme PREPL. AID 2751. recombinant PREPL, fluorescence polarization activity-based probe. inhibition, % at 5.96 µM. 0.68% of 320,000 active; in the data active = inhibition above about 43%;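 note: 0% = enzyme with DMSO and 100% = wells lacking enzyme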
PP5 inh – blocks human protein phosphatase 5 activity. inhibition, % at 6.7 µM. 0.18% of 320,000 active. P53041. AID 1987. purified PP5c, OMFP substrate fluorescence;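 active = inhibition above the campaign's mean inhibition across all tested compounds plus 3 SD, cut at about 9.5% in these data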;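 note: 0% = DMSO only and 100% = 100 µM cantharidin control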
Target sequence (P53041 whole entry, looked up): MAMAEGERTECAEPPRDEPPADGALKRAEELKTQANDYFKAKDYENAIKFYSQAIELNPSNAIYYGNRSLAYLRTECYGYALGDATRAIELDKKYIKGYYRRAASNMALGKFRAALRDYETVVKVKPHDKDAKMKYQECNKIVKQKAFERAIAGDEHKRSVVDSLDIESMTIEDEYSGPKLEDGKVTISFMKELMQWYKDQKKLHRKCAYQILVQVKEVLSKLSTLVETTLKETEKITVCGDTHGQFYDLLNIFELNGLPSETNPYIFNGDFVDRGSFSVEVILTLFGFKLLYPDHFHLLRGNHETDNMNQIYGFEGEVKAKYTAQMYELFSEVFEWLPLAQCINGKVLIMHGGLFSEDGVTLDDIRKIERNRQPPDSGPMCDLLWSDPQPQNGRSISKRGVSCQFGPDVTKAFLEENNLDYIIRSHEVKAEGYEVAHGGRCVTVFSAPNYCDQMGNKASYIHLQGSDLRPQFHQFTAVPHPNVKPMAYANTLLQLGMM
NadD inh – inhibitors of Staphylococcus aureus NadD; purified NadD enzyme, colorimetric absorbance read-out; inhibition, % at 20 µM; 0.78% of 360,000 active; in the data active = inhibition above about 26%
Rpn11 inh – Rpn11 (human) deubiquitinase inhibition; inhibition, % at 20 µM; 0.59% of 360,000 active; AID 588493; human 26S proteasome, Ub4-pepOG fluorescence polarization; 20S core pre-blocked with epoxomicin;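 active = inhibition at 20 µM, scaled to each plate's controls, above about 33%, limit read from the data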
PP1 inh – PP1-alpha (human) inhibition in PP5 counter-screen. purified PP1alpha, OMFP fluorescence. inhibition, % at 6.7 µM. 0.9% of 320,000 active. AID 2235;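 active = inhibition above the mean inhibition of all tested compounds plus 3 SD, computed separately for each screening campaign, cut at about 15% in these data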
PP1 confirm – confirmation of human PP1 phosphatase inhibitors. AID 2358. shares compounds with PP1 inh. purified PP1alpha, OMFP substrate fluorescence. inhibition, % at 6.7 µM. 52% of 1,900 active;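 active = mean PP1 inhibition above a set limit taken from the earlier primary screen, cut at about 15% in these data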
PP5 counter – PP5 phosphatase inhibition, counter-screen for PP1 inhibitors; shares compounds with PP1 inh; 4% of 1,900 active; purified PP5c, OMFP fluorescence; inhibition, % at 6.7 µM; AID 2360;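 active = mean PP5 inhibition over triplicate wells above about 9.5% taken from the earlier PP1 screen, limit read from the data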
Starred values were filed as active, the others as inactive.

Results for CS(=O)(=O)N1CCCC(C(=O)Nc2ccccc2)C1 (centres undefined) ?
PREPL inhibitor: 1; PP5 inh: 0; NadD inh: 0; Rpn11 inh: -1; PP1 inh: 5

What do the screens show for `CCCCN(CC)S(=O)(=O)c1ccc(C(=O)Nc2nnc(-c3cccs3)o2)cc1`?
PREPL inhibitor: 9; PP5 inh: 9; PP1 inh: 26*; PP1 confirm: 18*; PP5 counter: 0

How did Clc1cccc(Cl)c1CNc1ccc(N2CCCC2)cc1 do in these assays?
PREPL inhibitor: 26; PP5 inh: 3; PP1 inh: 19*; PP1 confirm: 1; PP5 counter: 2

How did O=C(O)CCCN1C(=O)/C(=C\c2ccccc2OCc2ccccc2)SC1=S do in these assays?
PREPL inhibitor: 13; PP5 inh: 4; NadD inh: 5; Rpn11 inh: 0; PP1 inh: 19*; PP1 confirm: 13; PP5 counter: -2

Results for CCCc1cc(-c2ccc3c(c2)COc2c4ccccc4nn2-3)on1 ?
PREPL inhibitor: 1; PP5 inh: 2; NadD inh: 2; Rpn11 inh: -4; PP1 inh: 18*; PP1 confirm: 19*; PP5 counter: -1

What do the screens show for `CCN(CC(=O)NCc1cccs1)C(=O)CCC(=O)c1ccc(F)cc1`?
PREPL inhibitor: -11; PP5 inh: 4; NadD inh: -5; Rpn11 inh: 1; PP1 inh: -10

What do the screens show for `O=C1N/C(=C\c2ccsc2)C(=O)N1Cc1ccc(F)cc1`?
PREPL inhibitor: -15; PP5 inh: 3; NadD inh: -1; Rpn11 inh: 4; PP1 inh: -1

How did COC(=O)c1ccc(C2/C(=C(\O)c3ccc(OC)c(C)c3)C(=O)C(=O)N2c2cc(C)on2)cc1 (centres undefined) do in these assays?
PREPL inhibitor: 12; PP5 inh: 2; NadD inh: 13; Rpn11 inh: 1; PP1 inh: 19*; PP1 confirm: 16*; PP5 counter: -6

How did CC(C)NS(=O)(=O)c1ccc(NC(=O)C(C)OC(=O)C2CCC2)cc1 (centres undefined) do in these assays?
PREPL inhibitor: -3; PP5 inh: 0; NadD inh: 1; Rpn11 inh: 1; PP1 inh: -2

What do the screens show for `COc1ccc(C[C@H]2CN3C(=NC[C@H]3Cc3ccccc3)N2CCNC(=O)c2ccc(C)c(Br)c2)cc1`?
PREPL inhibitor: -2; PP5 inh: 1; NadD inh: 4; Rpn11 inh: -13; PP1 inh: 19*; PP1 confirm: -5; PP5 counter: 1

How did CCc1cccc(NC(=O)CCCn2c(=O)[nH]c3ccsc3c2=O)c1 do in these assays?
PREPL inhibitor: -2; PP5 inh: 1; NadD inh: -2; Rpn11 inh: -1; PP1 inh: -2

What do the screens show for `c1ccc(-c2ncc(CN3CCN(c4ccccn4)CC3)[nH]2)cc1`?
PREPL inhibitor: -2; PP5 inh: -1; NadD inh: -7; Rpn11 inh: 1; PP1 inh: -4

How did CCCn1c(=O)c(C(=O)NNC(=O)c2ccccc2[N+](=O)[O-])c(O)c2ccccc21 do in these assays?
PREPL inhibitor: 6; PP5 inh: 3; NadD inh: 12; Rpn11 inh: 5; PP1 inh: 20*; PP1 confirm: 18*; PP5 counter: -5

Results for O=[N+]([O-])c1ccccc1S(=O)(=O)Nc1cccc(-c2ccc(N3CCCC3)nn2)c1 ?
PREPL inhibitor: 5; PP5 inh: 0; NadD inh: 15; Rpn11 inh: -1; PP1 inh: 5

Results for CCOc1ccc(NC(=O)C(C)Oc2ccc(C#N)cc2)cc1S(=O)(=O)N1CCCC1 (centres undefined) ?
PREPL inhibitor: 2; PP5 inh: 1; NadD inh: 0; Rpn11 inh: -1; PP1 inh: -1

Results for NC(=O)[C@H](Cc1cc2ccccc2s1)NC(=O)[C@@H]1CC2(CC(c3cccc(NC(=O)[C@@H]4CCC(=O)N4)c3)=NO2)CN1C(=O)c1ccccc1 (some centres undefined) ?
PREPL inhibitor: 20; PP5 inh: 0; NadD inh: 9; Rpn11 inh: 6; PP1 inh: 1

Results for CCc1nnc(NS(=O)(=O)c2ccc(NC(=S)NC(=O)/C=C/c3ccc(C(C)C)cc3)cc2)s1 ?
PREPL inhibitor: -42; PP5 inh: 5; NadD inh: 69*; Rpn11 inh: 24; PP1 inh: 26*; PP1 confirm: 32*; PP5 counter: 6

How did O=C1CCC(OCc2ccccc2)CCN1[C@H](CSc1ccccc1)Cc1ccccc1 (some centres undefined) do in these assays?
NadD inh: -2

How did O=C1/C(=C/c2ccc(N3CCCC3)cc2)NC(=S)N1C1CC1 do in these assays?
PREPL inhibitor: 9; PP5 inh: 4; NadD inh: 3; PP1 inh: -1

Results for CCOP(=O)(OCC)c1nc(-c2ccc(Br)cc2)oc1N1CCCCC1 ?
PREPL inhibitor: 4; PP5 inh: 5; NadD inh: 1; Rpn11 inh: -1; PP1 inh: 2

Results for Cc1cccc(C)c1OCC(=O)NCC1CCCO1 (centres undefined) ?
PREPL inhibitor: 4; PP5 inh: -1; NadD inh: -4; Rpn11 inh: -9; PP1 inh: -1

Results for CCCCCCCC/C=C\CCCCCCCC(=O)NCCc1ccc(O)c(O)c1 ?
PREPL inhibitor: 8; PP5 inh: 15*; NadD inh: -1; Rpn11 inh: -13; PP1 inh: 16*; PP1 confirm: 8; PP5 counter: 2

How did Cc1cc(C)c(OCC(=O)NCC2CCCO2)c(C)c1 (centres undefined) do in these assays?
PREPL inhibitor: 10; PP5 inh: 3; NadD inh: 0; Rpn11 inh: -2; PP1 inh: 42*; PP1 confirm: -1; PP5 counter: -2

How did COc1cc(OC)c(C=NNC(=S)NC23CC4CC(CC(C4)C2)C3)c(OC)c1 do in these assays?
NadD inh: 20; Rpn11 inh: 2

Results for CCCN1C(=O)C(NC(C)=O)c2ccccc21 (centres undefined) ?
PREPL inhibitor: 3; PP5 inh: -1; NadD inh: 11; Rpn11 inh: 2; PP1 inh: -1

How did Cc1c(CCOC(=O)C23CC4(C)CC(C)(CC(C)(C4)C2)C3)sc[n+]1CC(=O)c1ccccc1 do in these assays?
PREPL inhibitor: 25; PP5 inh: 4; NadD inh: 16; Rpn11 inh: -4; PP1 inh: 21*; PP1 confirm: -1; PP5 counter: 5

Results for Cn1c(=O)c(=O)n(C)c2cc(S(=O)(=O)NCCOc3ccccc3)ccc21 ?
PREPL inhibitor: 1; PP5 inh: 1; NadD inh: -3; Rpn11 inh: -4; PP1 inh: 0

Source: PubChem
